We go through 14 compounds from PubChem BioAssay.

Activity calls are given as the source filed them.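 How the source made its calls, unless noted: active means NADPH fluorescence slope more negative than the mean of all samples by about 3 SD, 99.7% confidence; inactive means the rest.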

A short description of experiment [1]: inhibitors of TNFa-induced NFkB p65 translocation, primary screen, imaging, HUVEC, MLSMR starter and 10KST1 sets (AID 438;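 active means inhibition above 20% together with a positive visual image hit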;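 further: compound added about 3h40 before a 20 min TNFalpha stimulation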;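 on inhibition: signal is the nuclear over cytoplasmic p65 intensity ratio per well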). The conditions noted are these: HUVEC TNFa-induced p65 nuclear translocation; cell count: measured here: nuclei count (cytotoxicity indicator), at 2.08 µM; inhibition: at 2 µM, stronger effect = higher value, 0% TNFa-plus-vehicle, 100% no-TNFa wells.

Experiment [2] in a line: inhibitors of mutant huntingtin aggregation, primary screen, imaging, exon1htt(103Q)mCFP cells, high-content imaging (AID 483;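 active means visual image review flags a hit and inhibition of aggregation exceeds 20%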;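 further: compound exposure lasted 3 days before fixation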;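 on nuclei count: percent of the per-plate median nuclei count of sample wells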). The conditions noted are these: exon1htt(103Q)mCFP cell line, aggregate imaging, at 2 µM; inhibition of aggregation: stronger effect = higher value; nuclei count: measured here: cell count, toxicity.
A short description of experiment [3]: inhibitors of E-selectin induction by TNFa, primary screen, imaging, HUVEC, immunofluorescence, MLSMR starter and 10KST1 sets (AID 487;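 active means visually confirmed hit in the image check and inhibition above 20%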;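 on inhibition: signal is fraction of cell area covered by stained E-selectin grains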;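 on nuclei count: 100% = median nuclei count of all wells on the same plate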). The conditions noted are these: HUVEC TNFalpha-induced E-selectin immunofluorescence imaging, at 2 µM; inhibition: stronger effect = higher value; nuclei count: measured here: cell number, toxicity.
The target of experiment [4] is Voltage-gated potassium channel subunit beta-2 (Rattus norvegicus) (UniProt P62483). The experiment in a line: KvBeta enzyme negative modulators, primary screen, biochemical, NADPH fluorescence (AID 622;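 active means fluorescence slope higher than the sample average by over 3 SD, cut at about -0.22 in these data, passing the limit was not always enough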;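 further: slope of raw intensity against log time taken from 70 to 1610 s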). To be noted: recombinant KvBeta, 4-cyanobenzaldehyde reduction, at 10 µM, stronger effect = higher value.
Experiment [5] has the same target. Description: KvBeta positive modulators, primary screen, biochemical, NADPH fluorescence (AID 623).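 Further: fluorescence intensity change per second fitted from 20 to 320 s.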 The conditions noted are these: Recombinant KvBeta, NADPH fluorescence decrease slope, 10 min; at 10 µM; stronger effect = lower value.
Experiment [6] deals with Alpha-2C adrenergic receptor (Homo sapiens) (UniProt P18825). Description: modulators of alpha2C/GIRK thallium flux, primary screen, cell-based, HEK293 alpha2C/GIRK1/2 (AID 624;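 active means fluorescence slope after compound addition differing from the mean of all screened samples at 99.7% confidence, in either direction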;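 further: slope of fluorescence ratio to pre-addition baseline per second over 15 to 24 s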). To be noted: thallium flux BTC fluorescence, at 10 µM, actives lie on both sides.
Experiment [7] can be described thus: inhibitors of Sendai virus-induced IRF3 signaling, primary screen, TLR/RLR signaling modifier project, cell-based, Sendai virus stimulus, luciferase, 10K MLSCN set (AID 602276;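 active means inhibition at or above 50% at 10 µM; inactive means inhibition below 50%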;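 further: firefly luciferase from ISG56 promoter only with Renilla not read in this screen; 0% = Sendai virus plus DMSO and 100% = medium plus DMSO without virus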). To be noted: HEK293 RL24 IRF3 luciferase reporter, at 10 µM, stronger effect = higher value. A general note: A reporter such as luciferase makes a cellular process visible.
Experiment [8] in a line: inhibitors of poly I:C-induced TLR3 signaling, primary screen, cell-based, poly I:C stimulus, luciferase, 10K MLSCN set (AID 602277;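 active means inhibition of the reporter signal at or above 50%; inactive means inhibition below 50%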). To be noted: HEK293-TLR3 RL24 IRF3 luciferase reporter, at 10 µM, stronger effect = higher value.

Voltage-gated potassium channel subunit beta-2 (Rattus norvegicus), sequence (P62483 whole entry, looked up): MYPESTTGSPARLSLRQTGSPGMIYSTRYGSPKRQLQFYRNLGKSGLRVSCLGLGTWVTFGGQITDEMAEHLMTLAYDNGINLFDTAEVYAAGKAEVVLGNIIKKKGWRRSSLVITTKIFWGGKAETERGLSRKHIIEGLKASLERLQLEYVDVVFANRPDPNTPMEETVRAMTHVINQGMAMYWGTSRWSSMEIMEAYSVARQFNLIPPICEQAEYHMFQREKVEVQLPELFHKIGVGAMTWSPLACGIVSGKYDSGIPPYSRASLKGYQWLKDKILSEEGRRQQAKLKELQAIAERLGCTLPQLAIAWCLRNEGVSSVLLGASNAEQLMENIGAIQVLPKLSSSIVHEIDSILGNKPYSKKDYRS
Alpha-2C adrenergic receptor (Homo sapiens), sequence (P18825 whole entry, looked up): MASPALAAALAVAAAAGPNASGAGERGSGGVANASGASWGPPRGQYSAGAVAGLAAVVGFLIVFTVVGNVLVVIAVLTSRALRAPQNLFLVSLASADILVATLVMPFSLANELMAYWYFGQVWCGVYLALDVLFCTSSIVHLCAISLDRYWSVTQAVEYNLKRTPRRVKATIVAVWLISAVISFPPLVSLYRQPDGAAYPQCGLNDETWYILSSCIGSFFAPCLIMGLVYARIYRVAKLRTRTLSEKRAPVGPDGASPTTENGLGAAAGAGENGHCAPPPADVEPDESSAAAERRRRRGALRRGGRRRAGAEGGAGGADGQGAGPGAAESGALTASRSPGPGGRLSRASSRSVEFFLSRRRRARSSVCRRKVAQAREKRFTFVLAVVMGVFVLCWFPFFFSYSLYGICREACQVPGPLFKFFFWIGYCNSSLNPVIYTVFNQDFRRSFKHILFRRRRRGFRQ

As to `COc1ccccc1N1CCN(Cc2nc(N)nc(Nc3ccc(C)c(Cl)c3)n2)CC1`, in experiment [1], the cell count is 467. The inhibition (in general, the drop in the measured response relative to a control, in per cent) in experiment [1] was -1.9% (inactive); in experiment [3], -5.6% (inactive); in experiment [7], 11.5% (inactive); in experiment [8], 29.6% (inactive). In addition, in experiment [2], the inhibition of aggregation was 17.2% (inactive). Also, the nuclei count came out at 97.1% in experiment [2] and 100% in experiment [3]. The fluorescence slope in experiment [4] is -0.501 (inactive). For the same compound, the NADPH fluorescence slope in experiment [5] is 1e-05 (inactive). For the same compound, the slope in experiment [6] is 0.00625 (inactive).

Turning to `COc1ccc(CN(CC(=O)NCc2ccco2)C(=O)CCC(=O)Nc2nccs2)cc1`, the cell count in experiment [1] is 438. Further, the inhibition was 3.6% (inactive) in experiment [1], -24.4% (inactive) in experiment [3], 11.3% (inactive) in experiment [7] and 12.7% (inactive) in experiment [8]. Further, the inhibition of aggregation in experiment [2] was -4.3% (inactive). Besides, the nuclei count in experiment [2] stood at 102%; in experiment [3], 114%. In addition, the fluorescence slope in experiment [4] was -0.403 (inactive). In addition, the NADPH fluorescence slope in experiment [5] is -3.8e-05 (inactive). In addition, the slope in experiment [6] is 0.00588 (inactive).

Regarding `CCc1nnc(NC(=O)c2ccc(COc3ccc(C)cc3)o2)s1`, the cell count in experiment [1] was found to be 312. Moreover, the inhibition in experiment [1] was -1.9% (inactive); in experiment [3], 7.7% (inactive); in experiment [7], -17.4% (inactive); in experiment [8] it was 99.8% (active). Besides, the inhibition of aggregation in experiment [2] was 6.3% (inactive). Moreover, the nuclei count in experiment [2] is 109%; in experiment [3], 110%. Also, the fluorescence slope in experiment [4] was -0.468 (inactive). For the same compound, in experiment [5], the NADPH fluorescence slope was -0.00028 (inactive). Further, the slope in experiment [6] was 0.00745 (inactive).

Take `Cc1c(Cl)cnc(NC(=O)COC(=O)C(NC(=O)c2ccco2)C(C)C)c1Cl` (centres undefined): in experiment [1], the cell count was 362. Also, the inhibition was 7.4% (inactive) in experiment [1], -17.2% (inactive) in experiment [3], 6.87% (inactive) in experiment [7] and 5.64% (inactive) in experiment [8]. The inhibition of aggregation in experiment [2] was -2.1% (inactive). For the same compound, the nuclei count in experiment [2] is 80.5%; in experiment [3] it was 112%. Besides, the fluorescence slope in experiment [4] was -0.584 (inactive). Also, the NADPH fluorescence slope in experiment [5] is -3.9e-05 (inactive). The slope in experiment [6] was 0.00552 (inactive).

Take `Clc1ccc(CSc2nnc(Cn3cnc4ccccc43)o2)cc1`: the cell count in experiment [1] was 618. Further, the inhibition in experiment [1] is -2.5% (inactive); in experiment [3] it was -1.1% (inactive); in experiment [7], -20.9% (inactive); in experiment [8], -27.5% (inactive). Moreover, in experiment [2], the inhibition of aggregation was 20.9% (inactive). Besides, the values for the nuclei count in experiment [2] and in experiment [3] were 72.2% and 98.2%, respectively. Further, the fluorescence slope in experiment [4] is -0.48 (inactive). In addition, in experiment [5], the NADPH fluorescence slope is -1.4e-05 (inactive). Moreover, in experiment [6], the slope is 0.00613 (inactive).

As to `CC(C)(C)C(=O)NC1CCN(C(=O)N2CCCC2)CC1`, the cell count in experiment [1] was found to be 685. The inhibition was -6.3% (inactive) in experiment [1], -36.6% (inactive) in experiment [3], 12.1% (inactive) in experiment [7] and 20.9% (inactive) in experiment [8]. Further, the inhibition of aggregation in experiment [2] was -5.3% (inactive). The values for the nuclei count in experiment [2] and in experiment [3] were 107% and 118%, respectively. For the same compound, the fluorescence slope in experiment [4] was -0.311 (inactive). Further, in experiment [5], the NADPH fluorescence slope was -3.2e-05 (inactive). Further, in experiment [6], the slope was 0.00525 (inactive).

For the compound `Cc1cc(C)n(-c2ccc(C(=O)Nc3ccc4c(c3)OCCO4)cc2)n1`, the cell count in experiment [1] is 529. The inhibition was -16.3% (inactive) in experiment [1], 11.9% (inactive) in experiment [3], -19.7% (inactive) in experiment [7] and -108% (inactive) in experiment [8]. Besides, the inhibition of aggregation in experiment [2] is -2.4% (inactive). Moreover, the nuclei count in experiment [2] was 103%; in experiment [3], 110%. In addition, in experiment [4], the fluorescence slope was -0.254 (inactive). Besides, the NADPH fluorescence slope in experiment [5] was -2.3e-05 (inactive). In addition, the slope in experiment [6] was 0.00537 (inactive).

On to `CC1CCN(Cc2nc3c(c(=O)n(C)c(=O)n3C)n2Cc2cccc3ccccc23)CC1`, for which, in experiment [1], the cell count was determined as 703. Also, the inhibition in experiment [1] was -22.3% (inactive); in experiment [3] it was -26.6% (inactive); in experiment [7] it was 13.1% (inactive); in experiment [8], 41.7% (inactive). Besides, in experiment [2], the inhibition of aggregation is 12.7% (inactive). Moreover, the nuclei count in experiment [2] amounted to 105%; in experiment [3], 131%. Besides, the fluorescence slope in experiment [4] is -0.427 (inactive). Moreover, the NADPH fluorescence slope in experiment [5] is -2.4e-05 (inactive). Further, in experiment [6], the slope is 0.00536 (inactive).

As to `CCOc1ccc(Oc2nc(Nc3ccc(C)cc3)nc(N(C)C)n2)nn1`, in experiment [1], the cell count was 619. Moreover, the inhibition is -0.3% (inactive) in experiment [1], -14.3% (inactive) in experiment [3], -17.8% (inactive) in experiment [7] and 1.23% (inactive) in experiment [8]. In addition, the inhibition of aggregation in experiment [2] was 25.8% (inactive). The nuclei count in experiment [2] turned out to be 71.1%; in experiment [3], 106%. The fluorescence slope in experiment [4] is -0.491 (inactive). Also, in experiment [5], the NADPH fluorescence slope was -4.9e-05 (inactive). Also, in experiment [6], the slope was 0.00543 (inactive).

`O=C(OC1CCOC1=O)c1ccc(S(=O)(=O)N2CCCCCC2)cc1` (centres undefined): in experiment [1], the cell count amounted to 466. The inhibition was 1.1% (inactive) in experiment [1], -116% (inactive) in experiment [3], 5.47% (inactive) in experiment [7] and 14.9% (inactive) in experiment [8]. Besides, the inhibition of aggregation in experiment [2] is -2.3% (inactive). Also, the values for the nuclei count in experiment [2] and in experiment [3] were 92.8% and 97.1%, respectively. Also, in experiment [4], the fluorescence slope is -0.329 (inactive). The NADPH fluorescence slope in experiment [5] was 7.8e-06 (inactive). The slope in experiment [6] was 0.00585 (inactive).

With `COc1ccc(-n2nnnc2SCC(=O)c2ccc(O)c(O)c2)cc1`, in experiment [1], the cell count amounted to 344. In addition, the inhibition is -6.5% (inactive) in experiment [1], -74.4% (inactive) in experiment [3], 13.7% (inactive) in experiment [7] and 16.9% (inactive) in experiment [8]. Besides, in experiment [2], the inhibition of aggregation is 20.5% (inactive). The nuclei count in experiment [2] stood at 91.8%; in experiment [3], 112%. For the same compound, the fluorescence slope in experiment [4] was -0.487 (inactive). Besides, the NADPH fluorescence slope in experiment [5] is -0.000117 (inactive). Further, the slope in experiment [6] was 0.00395 (inactive).

Consider `COC(=O)CSc1nnc(-c2ccncc2)o1`, for which the cell count in experiment [1] was found to be 366. The inhibition in experiment [1] is -6.8% (inactive); in experiment [3], -16.8% (inactive); in experiment [7], 6.97% (inactive); in experiment [8], 32.3% (inactive). Moreover, the inhibition of aggregation in experiment [2] is -4.1% (inactive). Also, the nuclei count in experiment [2] was determined as 94.2%; in experiment [3] it was 106%. The fluorescence slope in experiment [4] was -0.46 (inactive). The NADPH fluorescence slope in experiment [5] is -4.6e-05 (inactive). In experiment [6], the slope was 0.00309 (inactive).

Consider `COCCCNC(=O)CSc1ccc(Cl)cc1`, for which, in experiment [1], the cell count is 378. Also, the inhibition in experiment [1] is -1.8% (inactive); in experiment [3] it was 10.2% (inactive); in experiment [7], 1.1% (inactive); in experiment [8], 10.8% (inactive). Moreover, the inhibition of aggregation in experiment [2] is -3.3% (inactive). Further, the nuclei count is 93.9% in experiment [2] and 80% in experiment [3]. Also, the fluorescence slope in experiment [4] was -0.377 (inactive). Also, the NADPH fluorescence slope in experiment [5] was -5e-05 (inactive). Moreover, in experiment [6], the slope is 0.00511 (inactive).

Consider `Cc1ccc(OCCN2CCN(C(=O)CCC(=O)Nc3nnc(C)s3)CC2)cc1`, for which, in experiment [1], the cell count was 349. The inhibition in experiment [1] is -4.3% (inactive); in experiment [3], -18.9% (inactive); in experiment [7] it was 9.9% (inactive); in experiment [8], 19.2% (inactive). The inhibition of aggregation in experiment [2] was -14.8% (inactive). The nuclei count in experiment [2] and in experiment [3] was 100% each time. For the same compound, the fluorescence slope in experiment [4] is -0.318 (inactive). In experiment [5], the NADPH fluorescence slope was -6.3e-05 (inactive). The slope in experiment [6] was 0.00527 (inactive).
